From patent US20210230599, “STEM-LOOP COMPOSITIONS AND METHODS FOR INHIBITING INTERLEUKIN-8” (VITRISA THERAPEUTICS, INC., published 2021) come the findings set out here.

This experiment has as its target Interleukin-8 (IL8, CXCL8), C-terminal His-tagged (Homo sapiens, UniProt P10145 SEQ:1-72). Nature of the experiment: competition; competition TR-FRET; deletion at position 16. Particulars: tags: C-terminal 6xHis (Sino Biological); ssRNA; 2'-F G, 2'-OMe A/C/U, 5' C6NH2, 3' idT. Here is the method: Activity of each of these variants were tested using a time resolved competition TR-FRET assay in which the labeled parent Aptamer 3 was competed with increasing concentrations of unlabeled variants for binding to IL8 (FIG. 14). Briefly, 2-fold dilutions of thermally equilibrated aptamers were made in TR-FRET Buffer (50 mM MOPS, pH 7.4, 125 mM NaCl, 5 mM KCl, 50 μM CHAPS, 0.1 mg/mL BSA, 1 mM CaCl₂, and 1 mM MgCl₂). 5 μL of aptamer or control solution was added to 5 μl mix of 10 nM C-terminal His-tagged-IL8, 60 nM ALEXA FLUOR® 647-labeled Aptamer, and 5 nM anti-His-Eu (Perkin Elmer) in a black wall low volume 384 well plate (Greiner). For control, 5 μl of 1000-fold excess of unlabeled parent aptamer or 5 μl TR-FRET buffer alone was added to the mix of ALEXA FLUOR® 647-labeled aptamer, His-IL8, and anti-His-Eu. The plate was covered with a plate seal and subsequently incubated in the dark for 1 hour at room temperature. The plate was read on a Biotek CYTATION™ 5 plate reader. Samples were excited at 330 nm and fluorescent values were collected at 665 nm. Data analysis was performed by subtracting the background value and plotting as percent inhibition, normalized to baseline in the absence of competitor. […]
(In general: TR-FRET usually uses a lanthanide donor and a delayed reading to cut background.)
In turn, UGAUGACGGUAGAUUUGGGUAGAGUGACCGCAUCU displayed a binding signal of roughly 5 fold worse than Aptamer 3.
